High-throughput results (PubChem BioAssay)
Shown are actives, neighbours in structure and some others; about 0.29% of the full set was active somewhere.
BRCT PPI red = inhibitors of human BRCA1 BRCT-phosphoprotein interaction (red fluorophore) | BRCT-phosphopeptide binding, red fluorescence polarization | Potency, µM (series often up to 76.9 µM), for inactives: top-dose activity change, negative = inhibition, usual class: inhibitors | actives 0.03% (n = 75,000) | AID 892 | P38398; note: % is set by controls: 0 for no effect and ±100 for the full control effect
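Fluorescence polarization: 100 nM His-tagged BRCA1 BRCT with 100 nM TAMRA-labelled phospho-BACH1 decapeptide, phosphate buffer pH 7.3 with 150 mM NaCl, DTT, 0.01% Tween 20; 12 min RT. Binding inhibition seen as FP decrease.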
DNA Pol III inh = blocks replication by bacterial DNA polymerase III holoenzyme; reconstituted DNA polymerase III holoenzyme replication, biochemical; Potency, µM (doses to about 57.1 µM), without a hit: at the top dose activity change, negative = inhibition; actives 0.25% (n = 71,000); note: potency is the fitted concentration of half-maximal effect; % is set by controls: 0 for no effect and ±100 for the full control effect
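Reconstituted *E. coli* holoenzyme (0.35 nM Pol III, 1 nM beta, 154 nM SSB, 2 nM primase) was preincubated with compound for 15 min at RT. Synthesis on 1.4 nM ssM13Gori ran 35 min, then was stopped with PicoGreen/EDTA and read as dsDNA fluorescence.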
TsaE inh = displaces an ADP probe from E. coli YjeE (TsaE) | P0AF67 | purified YjeE enzyme, qHTS inhibition assay | Potency, µM | actives 0.05% (n = 71,000)
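Fluorescence polarization of a BODIPY Texas Red–ADP probe (2 uM) bound to purified YjeE (10 uM) was read after 15 min room-temperature incubation with compounds. Loss of polarization marks inhibitors; ADP serves as titrated control.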
BRCT PPI green = blocks human BRCA1 BRCT binding to phosphopeptide, green readout; Potency, µM (doses to about 76.9 µM), for inactives: at the highest dose activity change, negative = inhibition, usual class: inhibitors; actives 0.05% (n = 75,000); BRCA1 BRCT-phosphopeptide binding, green fluorescence polarization; P38398; AID 875;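 note: potency is the fitted concentration of half-maximal effect; plate controls were peptide without protein for full effect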
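Fluorescence polarization: His-tagged BRCT (~35 kDa BRCA1 C-terminus, 250 nM) bound to 100 nM fluorescein-labeled phosphorylated 10-aa BACH1 peptide, pH 7.3 phosphate buffer with DTT and Tween 20. Compounds incubated 12 min at room temperature; inhibition read as lowered polarization.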
Caspase-1 inhib = caspase-1 (human) inhibition, allosteric or competitive | P29466 | actives 0.03% (n = 75,000) | Potency, µM (top dose mostly 57.5 µM), without a hit: at the highest dose activity change, negative = inhibition, hits mostly inhibitors | Caspase-1 enzyme, Ac-WEHD-AFC fluorogenic rate | AID 900;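 note: potency is the fitted concentration of half-maximal effect; plate controls were vehicle for no effect and no substrate for full effect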
Caspase-7 inhib = blocks human caspase-7 allosterically or competitively. actives 0.02% (n = 75,000). Potency, µM (top dose mostly 57.5 µM), for the others: top-dose activity change, negative = inhibition, most hits filed as inhibitors. recombinant caspase-7, Ac-DEVD-AFC fluorescence rate; active = well fitted inhibition curve with a large enough effect in the main read-out, with a control signal flat, not every such curve was filed as active; inconclusive = small, poorly fitted or top-dose-only effect, or a change in a side signal; note: potency is the fitted concentration of half-maximal effect; % of control where 0% means no effect
The depositor's hits bear a star; i = inactive; ? = inconclusive; . = not tested or not shown; ! = repeats disagree; [ ] = another dose, or the depositor's remark. Unless noted, calls come from the whole dose curve; as a rule, active = well fitted curve in the direction sought with a large enough effect; inconclusive = small, poorly fitted or top-dose-only effect, or another doubt; inactive = no such curve, though single readings can be large; an effect the other way counts as inactive or inconclusive.

SMILES	BRCT PPI red	DNA Pol III inh	TsaE inh	BRCT PPI green	Caspase-1 inhib	Caspase-7 inhib
C=C(C)[C@@H]1CN[C@H](C(=O)O)[C@H]1CC(=O)O	.	-6.2%	i	.	.	.
C[C@H](N)[C@H](O)c1ccc(O)c(O)c1	-0.9%[34.4 µM]	5.01µM*	i	0.8%[34.4 µM]	-5.8%[25.7 µM]	-7.6%[25.7 µM]
COc1cc2c(cc1O)-c1c(O)c(OC)cc3c1[C@H](C2)N(C)CC3	-2.1%	-13.4%	i	-3.6%	31.6µM*	-26.9%
COC(=O)[C@@H]1C[C@@H]1[C@@H](NP(=O)(c1ccccc1)c1ccccc1)c1ccccc1	.	13.6%	i	.	.	.
CO[C@H]1[C@H](O)[C@H](O[C@@H]2[C@H](Oc3cccc4c(O)c5c(=O)oc6ccc(C)c7c(=O)oc(c34)c5c67)O[C@@H](C)[C@H](O)[C@H]2O)O[C@@H](C)[C@@H]1O	-2.5%[15.4 µM]	3.16µM*	i	0.2%[15.4 µM]	.	?
Cn1ncnc2c(=O)n(C)c(=O)nc1-2	-1.7%	-0.4%	i	-0.5%	12.6µM*	?
COc1cc2c(cc1O)C[C@@H]1c3c(cc(O)c(OC)c3-2)CCN1C	-1.3%[15.4 µM]	-8.5%[11.4 µM]	i	2.0%[15.4 µM]	-3.6%[11.5 µM]	1.8%[11.5 µM]
Ic1ccccc1CN[C@@H]1C2CCN(CC2)[C@H]1C(c1ccccc1)c1ccccc1	-1.1%	-2.1%	i	0.4%	2.7%	-2.3%
NC(N)=Nc1ccc2[nH]c3c(c2c1)C[C@]1(O)[C@@H]2Cc4ccc(O)c5c4[C@]1(CCN2CC1CC1)[C@H]3O5	-1.4%	-8.3%	i	0.7%	2.7%	-11.1%
Cc1c2ccncc2c(C)c2c1[nH]c1ccccc12	-5.4%	7.94µM*	i	-2.6%	?	?
O=C1C2CC=CCC2C(=O)N1SC(Cl)(Cl)Cl (stereo not drawn)	-0.4%	39.8µM*!	i	1.4%	-4.8%	0.4%
O=C1C[C@H]2OCCC=C3CN4CC[C@@]56c7ccccc7N1[C@@H]5[C@H]2[C@H]3C[C@@H]46	.	-6.1%	i	.	.	.
c1ccc2c(c1)[nH]c1cnccc12	-2.9%	.	.	0.9%	-9.7%	-2.6%
C[C@@H]1[C@H]2C=C[C@@H]1[C@@H](c1c3ccc(=O)c(O)c-3oc3c(O)c(O)ccc13)[C@@H]2C(=O)O	?	0.126µM*	i	?	-5.3%[11.5 µM]	-12.1%[11.5 µM]
COc1ccc(OC)c(C(O)C(C)N)c1 (stereo not drawn)	-2.3%	.	.	-0.6%[3.08 µM]	0.1%	0.6%
CC(C)Nc1ccc(Nc2ccccc2)cc1	0.3%	-4.2%	100µM*	3.4%	-0.5%	-6.2%
